In PubChem BioAssay (NCATS):
Results filed as inconclusive are left out. A number with no mark means an inactive call. Calls of active or inactive are those of the source. The call rests on the fitted dose curve; in most records, active means well fitted cell-killing curve with a large enough effect; inconclusive means small, poorly fitted or top-dose-only effect, or effect the other way; inactive means no such curve, though single readings can be large or run the other way.

Legend:
[1] = Quantitative High-Throughput drug screen in 47 multiple myeloma cell lines against the NCATS MIPE library collection: MM1R_ATCC cell viability assay (AID 1918981); further: nearly all actives have a fitted effect of over 35% in size; further: potency means the concentration at half of the fitted maximal effect
How it was run: (§1)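 500 cells/well per myeloma line exposed to pinned MIPE 4.0 compounds for 48 h at 37 °C, 5% CO2. Viability read as ATP by CellTiter-Glo luminescence, normalised to DMSO-only (100%) and media-only (0%) wells.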

[2] = Quantitative High-Throughput drug screen in 47 multiple myeloma cell lines against the NCATS MIPE library collection: KMS28PE_JCRB cell viability assay (AID 1918983); further: nearly all actives have a fitted effect of over 35% in size; further: potency means the concentration at half of the fitted maximal effect
How it was run: as §1

[3] = Quantitative High-Throughput drug screen in 47 multiple myeloma cell lines against the NCATS MIPE library collection: XG1_PLB cell viability assay (AID 1919866); further: nearly all actives have a fitted effect of over 35% in size; further: potency means the concentration at half of the fitted maximal effect
How it was run: as §1

[4] = Quantitative High-Throughput drug screen in 47 multiple myeloma cell lines against the NCATS MIPE library collection: OPM2_DSMZ cell viability assay (AID 1919872); further: nearly all actives have a fitted effect of over 30% in size; further: potency means the concentration at half of the fitted maximal effect
How it was run: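 Myeloma cell lines, 500 cells per well, exposed to MIPE 4.0 library compounds for 48 h at 37C, 5% CO2. Viability from ATP by CellTiter-Glo luminescence; normalised to DMSO (100%) and media-only (0%) wells.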

[5] = Quantitative High-Throughput drug screen in 47 multiple myeloma cell lines against the NCATS MIPE library collection: KMS28BM_JCRB cell viability assay (AID 1919874); further: nearly all actives have a fitted effect of over 35% in size; further: potency means the concentration at half of the fitted maximal effect
How it was run: as §1

[6] = Quantitative High-Throughput drug screen in 47 multiple myeloma cell lines against the NCATS MIPE library collection: OCIMY5_PLB cell viability assay (AID 1918988); further: potency means the concentration at half of the fitted maximal effect; nearly all actives have a fitted effect of over 65% in size
How it was run: as §1

[7] = Quantitative High-Throughput drug screen in 47 multiple myeloma cell lines against the NCATS MIPE library collection: OPM1_PLB cell viability assay (AID 1918989); further: nearly all actives have a fitted effect of over 40% in size; further: potency means the concentration at half of the fitted maximal effect
How it was run: as §1

[8] = Quantitative High-Throughput drug screen in 47 multiple myeloma cell lines against the NCATS MIPE library collection: SKMM1_PLB cell viability assay (AID 1919863); settings: SKMM1 myeloma viability, CellTiter-Glo ATP, 48 h; viability: hits give low values
How it was run: as §1

[9] = Quantitative High-Throughput drug screen in 47 multiple myeloma cell lines against the NCATS MIPE library collection: U266_ATCC cell viability assay (AID 1919864)
How it was run: as §1

[10] = Quantitative High-Throughput drug screen in 47 multiple myeloma cell lines against the NCATS MIPE library collection: XG6_PLB cell viability assay (AID 1919865); further: potency means the concentration at half of the fitted maximal effect; nearly all actives have a fitted effect of over 40% in size
How it was run: as §1

[11] = Quantitative High-Throughput drug screen in 47 multiple myeloma cell lines against the NCATS MIPE library collection: VP6_DJ cell viability assay (AID 1919867); further: nearly all actives have a fitted effect of over 40% in size; further: potency means the concentration at half of the fitted maximal effect
How it was run: as §1

[12] = Quantitative High-Throughput drug screen in 47 multiple myeloma cell lines against the NCATS MIPE library collection: PE2_PLB cell viability assay (AID 1919869); further: nearly all actives have a fitted effect of over 35% in size; further: potency means the concentration at half of the fitted maximal effect
How it was run: as §1

[13] = Quantitative High-Throughput drug screen in 47 multiple myeloma cell lines against the NCATS MIPE library collection: KMS34_JCRB cell viability assay (AID 1918985); further: nearly all actives have a fitted effect of over 40% in size; further: potency means the concentration at half of the fitted maximal effect
How it was run: as §1

[14] = Quantitative High-Throughput drug screen in 47 multiple myeloma cell lines against the NCATS MIPE library collection: PCM6_Riken cell viability assay (AID 1919870); further: potency means the concentration at half of the fitted maximal effect; nearly all actives have a fitted effect of over 30% in size
How it was run: as §1

[15] = Quantitative High-Throughput drug screen in 47 multiple myeloma cell lines against the NCATS MIPE library collection: RPMI8226_ATCC cell viability assay (AID 1919871); further: nearly all actives have a fitted effect of over 30% in size; further: potency means the concentration at half of the fitted maximal effect
How it was run: as §1

[16] = Quantitative High-Throughput drug screen in 47 multiple myeloma cell lines against the NCATS MIPE library collection: KMS11_JCRBsus cell viability assay (AID 1919873); further: nearly all actives have a fitted effect of over 50% in size; further: potency means the concentration at half of the fitted maximal effect
How it was run: as §1

[17] = Quantitative High-Throughput drug screen in 47 multiple myeloma cell lines against the NCATS MIPE library collection: L363_DSMZ cell viability assay (AID 1918984); settings: L363 myeloma viability, CellTiter-Glo ATP luminescence, 48 h; viability (% of control): at 45.8 µM (top of the series); further: nearly all actives have a fitted effect of over 40% in size; further: potency means the concentration at half of the fitted maximal effect
How it was run: as §1

[18] = Quantitative High-Throughput drug screen in 47 multiple myeloma cell lines against the NCATS MIPE library collection: OCIMY7_PLB cell viability assay (AID 1918987); settings: OCI-MY7 myeloma viability, CellTiter-Glo ATP, 48 h; viability (% of DMSO): at 45.8 µM (top of the series); further: potency means the concentration at half of the fitted maximal effect; nearly all actives have a fitted effect of over 65% in size
How it was run: as §1

[19] = Quantitative High-Throughput drug screen in 47 multiple myeloma cell lines against the NCATS MIPE library collection: LP1_DSMZ cell viability assay (AID 1918982); further: nearly all actives have a fitted effect of over 35% in size
How it was run: as §1

[20] = Quantitative High-Throughput drug screen in 47 multiple myeloma cell lines against the NCATS MIPE library collection: UTMC2_PLB cell viability assay (AID 1919868); settings: CellTiter-Glo ATP luminescence, 48 h; viability (% of DMSO control): at 45.8 µM (top of the series); further: potency means the concentration at half of the fitted maximal effect; nearly all actives have a fitted effect of over 55% in size
How it was run: as §1

For `Cc1nc2c([nH]1)CCN(C(=O)c1ccc(NC(=O)c3ccccc3-c3ccccc3)cc1)c1ccccc1-2`, the Potency [1] was “inactive”, the Potency [2] was “inactive” and the Potency [3] was “inactive”. For the same compound, the Potency [4] was “inactive” and the Potency [5] was “inactive”.

With `CN(C)c1ccccc1CN1CCCN(Cc2ccccc2N(C)C)C1c1ccncc1` the Potency [1] was 18.7 µM (active), the Potency [2] was 23.5 µM (active) and the Potency [6] was 20.9 µM (active). The Potency [7] was 20.9 µM (active), the Potency [8] was 20.9 µM (active) and the Potency [9] was 14.8 µM (active). For the same compound, the Potency [10] was 16.6 µM (active), the Potency [11] was 18.7 µM (active) and the Potency [12] was 18.7 µM (active). For the same compound, the Potency [5] was “inactive”.

For `N#CC1(c2cccc(C(=O)Nc3cc(Oc4ccc5nc(NC(=O)C6CC6)sc5n4)ccc3F)c2Cl)CC1`, the Potency [1] was 14.8 µM (active), the Potency [13] was “inactive” and the Potency [8] was 2.96 µM (active). The Potency [9] was 5.26 µM (active), the Potency [10] was 1.48 µM (active) and the Potency [11] was 5.9 µM (active). For the same compound, the Potency [14] was 14.8 µM (active), the Potency [15] was 1.05 µM (active) and the Potency [16] was 0.132 µM (active).

For `CCCCC(C)(C)[C@H](O)C=C[C@H]1[C@H](O)CC(=O)[C@H]1CC=CCCCC(=O)O`, the Potency [1] was 18.7 µM (active), the Potency [13] was 5.9 µM (active) and the Potency [7] was 18.7 µM (active). The Potency [9] was 13.2 µM (active), the Potency [10] was 23.5 µM (active) and the Potency [14] was 26.4 µM (active). For the same compound, the Potency [15] was 8.33 µM (active).

In the case of `NC(=O)c1nnn(Cc2cc(Cl)c(C(=O)c3ccc(Cl)cc3)c(Cl)c2)c1N`, the Potency [1] is reported as 18.7 µM (active), the Potency [17] is reported as “inactive” and the Potency [6] is reported as 26.4 µM (active). The Potency [7] was 16.6 µM (active), the Potency [9] was 16.6 µM (active) and the Potency [10] was 18.7 µM (active). The Potency [3] was 20.9 µM (active), the Potency [11] was 20.9 µM (active) and the Potency [12] was 23.5 µM (active). The Potency [15] was 14.8 µM (active) and the Potency [16] was 16.6 µM (active).

In the case of `COc1c(C)c2c(c(O)c1CC=C(C)CCC(=O)O)C(=O)OC2`, the Potency [1] is reported as 11.8 µM (active), the Potency [18] is reported as 4.69 µM (active) and the Potency [6] is reported as 7.43 µM (active). For the same compound, the Potency [7] was 11.8 µM (active), the Potency [8] was 5.26 µM (active) and the Potency [9] was 8.33 µM (active). For the same compound, the Potency [10] was 3.32 µM (active), the Potency [11] was 5.9 µM (active) and the Potency [12] was 3.32 µM (active). The Potency [15] was 7.43 µM (active), the Potency [4] was 11.8 µM (active) and the Potency [5] was 2.64 µM (active).

For `COc1ccc(-c2oc3c(CC=C(C)C)c(O)cc(O)c3c(=O)c2O)cc1`, the Potency [1] was 20.9 µM (active), the Potency [18] was 5.9 µM (active) and the Potency [6] was 14.8 µM (active). The Potency [7] was “inactive”, the Potency [8] was 20.9 µM (active) and the Potency [9] was 16.6 µM (active). For the same compound, the Potency [10] was 6.62 µM (active), the Potency [11] was 5.26 µM (active) and the Potency [12] was “inactive”. For the same compound, the Potency [14] was 7.43 µM (active), the Potency [15] was 20.9 µM (active) and the Potency [4] was “inactive”. For the same compound, the Potency [16] was “inactive” and the Potency [5] was 3.72 µM (active).

With `COc1ccc2ccc(=O)oc2c1CC=C(C)C` the Potency [1] was 13.2 µM (active), the Potency [17] was 10.5 µM (active) and the Potency [13] was 13.2 µM (active). The Potency [6] was 8.33 µM (active), the Potency [7] was “inactive” and the Potency [9] was 13.2 µM (active). The Potency [12] was “inactive”.

For `CCc1cc(-c2n[nH]c(C)c2-c2ccc3c(c2)OCCO3)c(O)cc1O`, the Potency [1] was 6.62 µM (active), the Potency [17] was 0.148 µM (active) and the Potency [13] was 3.32 µM (active). For the same compound, the Potency [18] was 1.66 µM (active), the Potency [6] was 3.72 µM (active) and the Potency [7] was 6.62 µM (active). The Potency [9] was 7.43 µM (active), the Potency [10] was 9.35 µM (active) and the Potency [3] was 4.18 µM (active). The Potency [11] was 4.18 µM (active), the Potency [12] was 8.33 µM (active) and the Potency [14] was 8.33 µM (active). For the same compound, the Potency [15] was 6.62 µM (active), the Potency [4] was 7.43 µM (active) and the Potency [16] was 1.87 µM (active). For the same compound, the Potency [5] was 11.8 µM (active).

With `Oc1cc(O)cc(C=Cc2ccc(O)c(O)c2)c1` the Potency [1] was 20.9 µM (active), the Potency [13] was 11.8 µM (active) and the Potency [18] was 5.26 µM (active). The Potency [6] was 20.9 µM (active), the Potency [7] was 16.6 µM (active) and the Potency [8] was 23.5 µM (active). The Potency [10] was 5.26 µM (active), the Potency [3] was 8.33 µM (active) and the Potency [11] was 10.5 µM (active). The Potency [12] was 4.18 µM (active) and the Potency [14] was 10.5 µM (active).

In the case of `Cc1cnc(CNC(=O)c2c(=O)c3ccc(N4CCCN(C)CC4)nc3n3c2sc2ccccc23)cn1`, the Potency [1] is reported as 7.24 µM (active), the Potency [2] is reported as 12.9 µM (active) and the Potency [6] is reported as 10.2 µM (active). The Potency [7] was “inactive”, the Potency [8] was 5.75 µM (active) and the Potency [9] was 1.82 µM (active). For the same compound, the Potency [10] was 5.12 µM (active), the Potency [11] was “inactive” and the Potency [12] was “inactive”. The Potency [15] was 8.12 µM (active), the Potency [16] was “inactive” and the Potency [5] was “inactive”.

In the case of `CCOc1ccccc1N=Nc1c(C)[nH]n(-c2nc(-c3ccccc3)cs2)c1=O`, the Potency [1] is reported as 3.32 µM (active), the Potency [13] is reported as “inactive” and the Potency [6] is reported as 1.18 µM (active). For the same compound, the Potency [8] was 2.96 µM (active), the Potency [9] was 8.33 µM (active) and the Potency [12] was “inactive”. The Potency [15] was 2.35 µM (active) and the Potency [4] was “inactive”.

In the case of `C[C@]12CC[C@@H]3c4ccc(O)cc4CC[C@H]3[C@H]1[C@@H](O)[C@@H](O)[C@H]2O`, the Potency [19] is reported as “inactive”, the Potency [2] is reported as “inactive” and the Potency [17] is reported as “inactive”. The Potency [13] was “inactive”, the Potency [7] was “inactive” and the Potency [10] was 14.8 µM (active). The Potency [3] was 14.8 µM (active), the Potency [11] was “inactive” and the Potency [12] was “inactive”. For the same compound, the Potency [4] was “inactive” and the Potency [5] was “inactive”.

For `CC(=O)N1CCN(c2ccc(OCc3nn(C)c(C)c3-c3cccc4c(CCCOc5cc(C)c(Cl)c(C)c5)c(C(=O)O)n(Cc5cccnc5)c34)cc2)CC1`, the Potency [19] was “inactive”, the Potency [2] was 20.9 µM (active) and the Potency [17] was 18.7 µM (active). For the same compound, the Potency [18] was 0.833 µM (active), the Potency [6] was 20.9 µM (active) and the Potency [7] was 7.43 µM (active). The Potency [9] was 20.9 µM (active), the Potency [10] was 5.9 µM (active) and the Potency [11] was 10.5 µM (active). The Potency [20] was 7.43 µM (active), the Potency [14] was 16.6 µM (active) and the Potency [15] was “inactive”. For the same compound, the Potency [4] was “inactive” and the Potency [16] was 20.9 µM (active).
